# Laboratory results taken from PubChem BioAssay.
# The source made the active and inactive calls. Unless noted, the rule behind the calls is not given here.
# How the values were obtained:
# [1] = system: Wnt5a (protein binding on small-molecule microarray); test: Wnt5a binders on small-molecule microarray, primary screen, biophysical, 635/667 nm fluorescence (AID 1142); details: 635 nm fluorescence, higher = more signal;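 note: fluorescence read at 667 nm with signal to noise per printed feature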
# [2] = cell viability in Huh7 cells, primary screen, cytotoxicity control for HCV replication inhibitor project, CellTiter-Glo luminescence, basal, 48 h (AID 1143); details: Huh7 HCV replicon, higher = more signal, called active from +8 up or from −8 down;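 note: Huh7 hepatoma cells carrying a hepatitis C replication reporter with no stimulus; test concentration not given here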
# [3] = P. aeruginosa biofilm formation inhibitors, primary screen, PAO1 strain, BacTiter-Glo luminescence, LB-PBS (AID 1144); details: 12 h, higher = more signal
# [4] = CREB reporter modulators without forskolin, primary screen, cell-based, PC12, CRE-LacZ reporter, unstimulated (AID 1145); details: no forskolin, luminescence, 4.5 h, higher = more signal, called active from +8 up or from −8 down
# [5] = CREB reporter modulators under forskolin, primary screen, cell-based, PC12, CRE-LacZ reporter, forskolin-stimulated (AID 1146); details: luminescence, 4.5 h, higher = more signal, called active from +8 up or from −8 down;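 note: PC12 cells with 6xCRE LacZ reporter stimulated by forskolin 10 µM; beta-galactosidase reporter signal reflecting CREB driven transcription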
# [6] = molecular target: Streptavidin (Streptomyces avidinii) (UniProt P22629); test: streptavidin binders on small-molecule microarray, primary screen, artefact control for SMM compound annotation, biophysical, 635/667 nm fluorescence (AID 1147); details: streptavidin binding, higher = more signal;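 note: signal reflects streptavidin binding to arrayed compounds as a control protein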
# [7] = small-molecule binders of probe aInhba, primary screen, biochemical, small-molecule microarray, 635/667 nm fluorescence (AID 1148); details: higher = more signal;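 note: score merges 667nm spot fluorescence with signal-to-noise for antibody binding to printed compounds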
# Torsin-1A (Homo sapiens) [8] = molecular target: Torsin-1A (Homo sapiens) (UniProt O14656); test: torsin A binders from cell lysate, primary screen, small-molecule microarray, wild-type, 635/667 nm (AID 1149); details: COS7 hTOR1A-WT lysate, 635 nm fluorescence, higher = more signal
# Torsin-1A (Homo sapiens) [9] = molecular target: Torsin-1A (Homo sapiens) (UniProt O14656); test: small-molecule binders of mutant TOR1A in lysate, primary screen, cell lysate, small-molecule microarray, COS7 lysate, 635/667 nm fluorescence (AID 1150); details: COS7 hTOR1A mutant lysate, 635 nm fluorescence, higher = more signal;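 note: score pools 667 nm emission and signal to noise measuring lysate protein binding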
# [10] = system: Sonic hedgehog protein (Shh); test: small-molecule binders of Shh protein, primary screen, biochemical, small-molecule microarray, 635/667 nm fluorescence (AID 1151); details: small-molecule microarray binding, 635 nm fluorescence; higher = more signal;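 note: Shh protein binding to compounds spotted on small-molecule microarray slides; score combines spot fluorescence intensity with signal-to-noise across triplicate slides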
# [11] = E. coli DRC41 culture turbidity changes, primary screen, E. coli filamentation inducer project, strain DRC41, OD650, 48 h (AID 1152);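 note: E. coli MC1000 strain DRC41 lacking acrAB efflux pump and sulA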; details: E. coli DRC41 (acrAB sulA), higher = more signal, called active from +8 up or from −8 down
# [12] = small-molecule binders of probe aLefty1, primary screen, biochemical, small-molecule microarray, 635/667 nm fluorescence (AID 1153); details: higher = more signal;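 note: score merges spot fluorescence with signal-to-noise ratio from the scanned slide images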
# [13] = PSAC antagonists in infected red cells, primary screen, cell-based, P. falciparum Indochina, OD700, 1 h (AID 1154); details: P. falciparum Indochina infected RBC osmotic lysis, higher = more signal, called active from +8 up or from −8 down
# [14] = PSAC antagonists in infected red cells, primary screen, cell-based, P. falciparum Indochina, OD700, 2 h (AID 1155);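 note: lysis reports solute entry through the parasite surface anion channel PSAC; channel blockers reduce lysis of infected cells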; details: P. falciparum Indochina infected erythrocytes, osmotic lysis OD700; higher = more signal, called active from +8 up or from −8 down
# [15] = osmotic lysis modulators in infected erythrocytes, primary screen, PSAC antagonist project, cell-based, P. falciparum Indochina, OD700, 3 h (AID 1156); details: higher = more signal, called active from +8 up or from −8 down
# [16] = PSAC antagonists in infected red cells, primary screen, cell-based, P. falciparum Indochina, OD700, 18 h (AID 1157); details: P. falciparum Indochina infected erythrocytes, osmotic lysis OD700, 18 h; higher = more signal, called active from +8 up or from −8 down
# [17] = modulators of S6 phosphorylation in cells, primary screen, cell-based, A549, cytoblot, luminescence, serum-stimulated (AID 1158); details: A549 phospho-S6 cytoblot, 5 h, higher = more signal;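 note: serum-stimulated A549 lung adenocarcinoma cells; signal is phosphorylated S6 detected by cytoblot immunostaining with HRP secondary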
# [18] = molecular target: NADPH oxidase 2 (Homo sapiens) (UniProt P04839); test: NOX2-dependent H2O2 signal modulators, primary screen, NOX inhibitor project, cell-based, HEK293-NOX2, PMA-stimulated, Amplex Red fluorescence (AID 1159); details: 45 min, higher = more signal, called active from +8 up or from −8 down; note: test concentration not given here
# [19] = molecular target: NADPH oxidase 4 (Homo sapiens) (UniProt Q9NPH5); test: NOX4-dependent H2O2 signal modulators, primary screen, NOX inhibitor project, cell-based, HEK293-NOX4, tetracycline-induced, Amplex Red fluorescence (AID 1160); details: 45 min, higher = more signal, called active from +8 up or from −8 down
# [20] = molecular target: NADPH oxidase 5 (Homo sapiens) (UniProt Q96PH1); test: NOX5-dependent H2O2 signal modulators, primary screen, NOX inhibitor project, cell-based, HEK293-NOX5, Amplex Red fluorescence (AID 1161); details: HEK293-NOX5, ionomycin, 45 min, higher = more signal
# NADPH oxidase 5 (Homo sapiens), sequence (Q96PH1 whole entry, looked up): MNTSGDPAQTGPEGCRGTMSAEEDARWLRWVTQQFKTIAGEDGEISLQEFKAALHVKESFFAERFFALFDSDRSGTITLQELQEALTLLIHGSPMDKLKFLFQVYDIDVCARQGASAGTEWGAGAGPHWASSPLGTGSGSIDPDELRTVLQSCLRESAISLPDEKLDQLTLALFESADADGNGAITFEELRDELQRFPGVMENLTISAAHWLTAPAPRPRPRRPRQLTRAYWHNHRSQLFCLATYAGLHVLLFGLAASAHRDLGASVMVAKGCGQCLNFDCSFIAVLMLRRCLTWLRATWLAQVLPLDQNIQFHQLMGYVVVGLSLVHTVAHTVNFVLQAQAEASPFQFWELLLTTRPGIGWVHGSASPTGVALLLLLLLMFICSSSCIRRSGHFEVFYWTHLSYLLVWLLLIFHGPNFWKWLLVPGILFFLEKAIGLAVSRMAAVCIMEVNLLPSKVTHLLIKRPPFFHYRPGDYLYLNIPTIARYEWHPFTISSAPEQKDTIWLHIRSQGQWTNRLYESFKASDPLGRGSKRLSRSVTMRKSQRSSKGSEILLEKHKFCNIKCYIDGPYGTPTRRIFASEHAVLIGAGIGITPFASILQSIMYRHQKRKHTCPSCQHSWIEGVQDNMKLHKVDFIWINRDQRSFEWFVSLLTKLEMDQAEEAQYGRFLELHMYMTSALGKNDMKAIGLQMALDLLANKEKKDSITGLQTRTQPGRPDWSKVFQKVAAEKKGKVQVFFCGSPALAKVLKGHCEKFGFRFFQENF
# Streptavidin (Streptomyces avidinii), sequence (P22629 whole entry, looked up): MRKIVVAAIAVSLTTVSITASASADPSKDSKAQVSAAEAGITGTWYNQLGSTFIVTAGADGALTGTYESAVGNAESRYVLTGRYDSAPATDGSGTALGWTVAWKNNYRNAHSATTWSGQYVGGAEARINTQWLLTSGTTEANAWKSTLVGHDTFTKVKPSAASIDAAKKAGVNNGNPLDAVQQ
# Torsin-1A (Homo sapiens), sequence (O14656 whole entry, looked up): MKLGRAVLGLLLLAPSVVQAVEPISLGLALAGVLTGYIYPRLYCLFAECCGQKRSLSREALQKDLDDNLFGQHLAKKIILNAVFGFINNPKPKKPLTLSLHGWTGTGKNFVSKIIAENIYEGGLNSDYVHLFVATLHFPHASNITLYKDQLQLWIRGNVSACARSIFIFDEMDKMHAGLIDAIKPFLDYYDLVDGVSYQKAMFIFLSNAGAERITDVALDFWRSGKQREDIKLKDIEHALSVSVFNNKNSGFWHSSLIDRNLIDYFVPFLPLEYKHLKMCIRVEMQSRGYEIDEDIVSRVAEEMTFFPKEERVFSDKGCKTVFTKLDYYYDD
# NADPH oxidase 2 (Homo sapiens), sequence (P04839 whole entry, looked up): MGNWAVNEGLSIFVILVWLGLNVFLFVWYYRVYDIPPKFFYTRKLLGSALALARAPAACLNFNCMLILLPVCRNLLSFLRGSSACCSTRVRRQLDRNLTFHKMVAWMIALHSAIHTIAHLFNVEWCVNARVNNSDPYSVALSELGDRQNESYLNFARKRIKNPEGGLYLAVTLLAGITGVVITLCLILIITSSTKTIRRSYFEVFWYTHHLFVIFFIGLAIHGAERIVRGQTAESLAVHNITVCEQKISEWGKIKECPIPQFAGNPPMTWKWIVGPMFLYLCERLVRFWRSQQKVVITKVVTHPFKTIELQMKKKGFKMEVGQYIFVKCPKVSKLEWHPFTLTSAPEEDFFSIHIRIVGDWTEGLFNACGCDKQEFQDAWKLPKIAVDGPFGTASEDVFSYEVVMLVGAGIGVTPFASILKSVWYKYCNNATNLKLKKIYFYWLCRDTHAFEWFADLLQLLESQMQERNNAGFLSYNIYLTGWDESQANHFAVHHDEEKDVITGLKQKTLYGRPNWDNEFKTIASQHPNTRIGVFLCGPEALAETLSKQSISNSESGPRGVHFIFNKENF
# NADPH oxidase 4 (Homo sapiens), sequence (Q9NPH5 whole entry, looked up): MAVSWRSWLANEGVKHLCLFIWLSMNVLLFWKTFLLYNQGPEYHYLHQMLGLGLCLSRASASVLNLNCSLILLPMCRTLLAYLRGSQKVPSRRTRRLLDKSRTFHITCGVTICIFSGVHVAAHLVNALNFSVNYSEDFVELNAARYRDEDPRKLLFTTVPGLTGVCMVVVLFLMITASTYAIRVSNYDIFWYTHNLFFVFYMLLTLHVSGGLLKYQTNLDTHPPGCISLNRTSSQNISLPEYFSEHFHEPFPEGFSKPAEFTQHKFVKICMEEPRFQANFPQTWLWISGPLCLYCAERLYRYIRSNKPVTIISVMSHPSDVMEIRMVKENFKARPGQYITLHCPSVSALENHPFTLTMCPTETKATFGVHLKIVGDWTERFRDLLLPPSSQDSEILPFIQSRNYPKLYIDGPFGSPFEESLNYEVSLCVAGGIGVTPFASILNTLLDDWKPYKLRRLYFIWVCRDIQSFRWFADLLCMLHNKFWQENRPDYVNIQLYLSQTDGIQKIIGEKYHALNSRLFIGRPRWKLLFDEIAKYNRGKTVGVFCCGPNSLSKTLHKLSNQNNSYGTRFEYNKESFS
Structure (SMILES),composite z-score [1],z-score [2],z-score [3],z-score [4],z-score [5],composite z-score [6],composite z-score [7],composite z-score (Torsin-1A (Homo sapiens) [8]),composite z-score (Torsin-1A (Homo sapiens) [9]),composite z-score [10],z-score [11],composite z-score [12],z-score [13],z-score [14],z-score [15],z-score [16],z-score [17],z-score [18],z-score [19],z-score [20]
CC(CCN1CCCc2nc(C)c(C)cc21)=NO[C@H](C)c1cn([C@H](CO)Cc2ccccc2)nn1,0.22,-0.535 (inactive),0.13 (inactive),2.77 (inactive),-0.245 (inactive),-0.0592,0.0487,1,0.25,1.04,0.115 (inactive),0.0402,5.14 (inactive),0.985 (inactive),2.45 (inactive),0.638 (inactive),-0.0039,-0.443 (inactive),-0.076 (inactive),0.863
COC(=O)[C@H](C)NC(=O)CC=C[C@@H](C)[C@@H]1C=C[C@H](O)[C@@H](CO)O1,0.355,0.301 (inactive),1 (inactive),-0.434 (inactive),0.222 (inactive),0.116,-0.0918,0.945,0.394,1.39,0.645 (inactive),-0.269,-0.488 (inactive),0.544 (inactive),-0.0002 (inactive),0.0748 (inactive),0.244,0.534 (inactive),0.62 (inactive),-0.231
COC(=O)CC=C[C@@H](C)[C@@H](C=NOC(C)CN1CCCCc2nc(C)c(C)cc21)OC (stereo not given in full),0.263,-0.211 (inactive),0.763 (inactive),1.41 (inactive),0.802 (inactive),0.405,-0.239,3.19,2.65,1.79,-0.0952 (inactive),-0.0501,1.78 (inactive),0.322 (inactive),-0.29 (inactive),0.441 (inactive),-0.637,-2.01 (inactive),-0.392 (inactive),-1.52
CCOC(=O)[C@H](Cc1ccccc1)NC(=O)CCC1CC(OC(=O)NCc2ccc3c(c2)OCO3)CC2(CCCC(COC(=O)NCCc3ccc(Cl)cc3)O2)O1 (stereo not given in full),0.0468,-1.42 (inactive),-1.89 (inactive),-0.0696 (inactive),-0.71 (inactive),1.14,-0.0221,0.147,0.214,1.11,-0.393 (inactive),-0.281,1.44 (inactive),-0.0302 (inactive),-0.249 (inactive),-0.741 (inactive),1.51,-0.194 (inactive),0.396 (inactive),1.63
CC(=O)OC[C@H]1O[C@H](C#CCCc2ccccc2)C=C[C@@H]1OC(C)=O,-0.0248,-1.42 (inactive),1.34 (inactive),-0.339 (inactive),0.859 (inactive),-0.0683,-0.0719,0.27,0.553,1.52,-0.2 (inactive),0.233,1.43 (inactive),0.317 (inactive),0.182 (inactive),0.148 (inactive),-0.427,-1.58 (inactive),1.39 (inactive),1.07
CC(C)(C)N1C(=O)[C@H]2[C@H]3[C@H](O)[C@H](O)CC(=NOC[C@@H](O)COCc4ccco4)[C@H]3CC[C@H]2C1=O,-0.0267,0.186 (inactive),-0.486 (inactive),0.701 (inactive),-0.113 (inactive),0.422,-0.0279,0.506,0.465,-0.0386,0.0965 (inactive),0.21,1.18 (inactive),-0.423 (inactive),0.0556 (inactive),0.33 (inactive),-0.159,0.119 (inactive),0.0791 (inactive),0.188
CCOC(=O)NN=C1C[C@@H](O)[C@@H](O)[C@@H]2[C@@H]3C(=O)N(CC)C(=O)[C@@H]3CC[C@H]12,0.0375,0.383 (inactive),0.345 (inactive),-0.656 (inactive),-0.628 (inactive),0.0571,-0.252,0.399,0.441,0.0046,0.539 (inactive),-0.286,-0.259 (inactive),0.072 (inactive),-0.466 (inactive),0.182 (inactive),-0.404,-1.28 (inactive),0.199 (inactive),0.534
CCCNC(=O)OC[C@H]1O[C@H](CCON=C[C@@H](NS(=O)(=O)c2ccc(C)cc2)[C@H](C)C=CCC(=O)OC)C=C[C@@H]1Oc1ccc(OC)cc1,-0.208,-1.47 (inactive),0.169 (inactive),3.17 (inactive),0.26 (inactive),-0.0974,0.316,0.0067,0.488,-0.0635,0.0368 (inactive),0.0633,5.01 (inactive),1.2 (inactive),0.518 (inactive),0.441 (inactive),-0.81,0.173 (inactive),0.361 (inactive),-0.746
